The values below come from PubChem BioAssay AID588511 (Johns Hopkins Ion Channel Center, 2011).

Out of some 310,000 compounds screened, about 3,600 (1.2%) were called active.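 The calls were made as follows: active = ratio plate-corrected score three or more library SD toward inhibition, starting fluorescence score within five deviations; inactive = the rest.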 What follows is part of a selection rich in actives, with near analogues and random picks from the rest.

The assay deals with Anoctamin-1 (Mus musculus) (UniProt Q8BHY3). Description: TMEM16A chloride channel inhibitors, primary screen, cell-based, HTS (AID 588511).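 As to normalized B-score (activity score, 25-100; higher = stronger inhibition): score derived from kinetic fluorescence span divided by baseline fluorescence per well.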 Conditions: HEK293 TMEM16A/YFP iodide influx fluorescence, ionomycin; at 10 µM.
Anoctamin-1 (Mus musculus), sequence (Q8BHY3 whole entry, looked up): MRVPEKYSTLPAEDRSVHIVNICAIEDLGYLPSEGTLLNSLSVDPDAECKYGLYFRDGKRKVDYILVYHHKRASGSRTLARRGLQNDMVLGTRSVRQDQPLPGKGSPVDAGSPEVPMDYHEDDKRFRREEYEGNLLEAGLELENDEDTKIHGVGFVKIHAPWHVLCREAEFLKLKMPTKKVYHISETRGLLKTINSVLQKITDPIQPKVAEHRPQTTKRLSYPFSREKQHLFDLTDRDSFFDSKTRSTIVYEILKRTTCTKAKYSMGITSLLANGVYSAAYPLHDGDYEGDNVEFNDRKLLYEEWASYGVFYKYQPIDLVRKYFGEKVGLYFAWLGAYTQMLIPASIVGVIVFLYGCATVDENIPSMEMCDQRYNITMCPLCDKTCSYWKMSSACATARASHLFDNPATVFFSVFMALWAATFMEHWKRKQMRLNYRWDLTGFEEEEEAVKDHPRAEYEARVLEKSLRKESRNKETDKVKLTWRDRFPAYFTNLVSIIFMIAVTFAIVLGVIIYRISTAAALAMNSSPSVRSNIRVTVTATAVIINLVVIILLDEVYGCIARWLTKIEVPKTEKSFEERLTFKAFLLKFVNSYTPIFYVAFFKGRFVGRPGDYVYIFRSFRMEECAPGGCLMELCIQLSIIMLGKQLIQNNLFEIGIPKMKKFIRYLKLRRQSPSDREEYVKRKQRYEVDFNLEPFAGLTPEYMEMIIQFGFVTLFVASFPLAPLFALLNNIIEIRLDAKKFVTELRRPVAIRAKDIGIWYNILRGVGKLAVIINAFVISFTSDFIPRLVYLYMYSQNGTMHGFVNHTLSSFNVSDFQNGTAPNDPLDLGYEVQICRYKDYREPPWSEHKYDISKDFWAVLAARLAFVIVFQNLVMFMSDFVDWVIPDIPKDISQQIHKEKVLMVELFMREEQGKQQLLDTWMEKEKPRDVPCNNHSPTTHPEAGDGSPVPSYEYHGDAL
`Cn1nnnc1SCC(=O)Nc1nc2ccccc2s1`: the normalized B-score (activity score, 25-100; higher = stronger inhibition) entry is “inactive”. As to `CC(C)Nc1nc(N(c2ccccc2)c2ccccc2)nc(-n2ccnc2)n1`, the normalized B-score (activity score, 25-100; higher = stronger inhibition) entry was “inactive”. On to `O=C(COC(=O)[C@H](Cc1ccccc1)NC(=O)c1cccs1)Nc1cc(F)ccc1F`, for which the normalized B-score (activity score, 25-100; higher = stronger inhibition) entry is “inactive”. Take `CCCCCCOc1ccc(OC(=O)c2cccnc2)cc1`: the normalized B-score (activity score, 25-100; higher = stronger inhibition) entry is “inactive”. Regarding `CCOC(=O)NC(=O)/C(C#N)=C\c1ccccc1`, the normalized B-score (activity score, 25-100; higher = stronger inhibition) result is “inactive”. With `COc1cc(OC)c(S(=O)(=O)Nc2ccccc2C(=O)O)cc1S(=O)(=O)Nc1ccccc1C(=O)O`, the normalized B-score (activity score, 25-100; higher = stronger inhibition) result is “inactive”.

With `O=C(Cc1ccc(Cl)c(Cl)c1)Nc1ccc(SC(F)F)cc1`, the normalized B-score (activity score, 25-100; higher = stronger inhibition) result is “inactive”.

In the case of `COc1ccc(C(=O)CCc2ccccc2O)c(OC)c1`, the normalized B-score (activity score, 25-100; higher = stronger inhibition) entry was “inactive”. `C=CCNC(=O)C1CC2c3ccccc3C1c1ccccc12` (centres undefined): the normalized B-score (activity score, 25-100; higher = stronger inhibition) result was “inactive”. Regarding `Clc1ccc(-c2nc3ccccn3c2CN2CCSCC2)cc1`, the normalized B-score (activity score, 25-100; higher = stronger inhibition) entry is “inactive”. In the case of `COc1ccc(C(=O)NC2CCCc3c2cnn3-c2cccc(C)c2C)c(OC)n1` (centres undefined) it was 100 (active); in that of `Cc1snc(SCc2c(F)cccc2Cl)c1C#N`, “inactive”; in that of `COC(=O)c1ccc(CSc2ccccc2C)o1`, “inactive”. `Cc1cc(OC(=O)c2ccc(Cl)cc2)cc(=O)n1C`: the normalized B-score (activity score, 25-100; higher = stronger inhibition) entry is “inactive”. As to `COc1ccc2oc(C(=O)NCC(Cc3ccccc3)N(C)C)c(C)c2c1` (centres undefined), the normalized B-score (activity score, 25-100; higher = stronger inhibition) result was “inactive”.

Turning to `CC(C)c1ccc2c(c1)c(SC(C)(C)C)c(CC(C)(C)C(=O)O)n2Cc1ccc(Cl)cc1`, the normalized B-score (activity score, 25-100; higher = stronger inhibition) is 100 (active). Turning to `O=C1NCCn2nc3ccccc3c21`, the normalized B-score (activity score, 25-100; higher = stronger inhibition) result was “inactive”. As for `CC(=O)Nc1ccc(NC(=O)CSc2nnnn2-c2ccccc2F)cc1`, the entry is “inactive”. On to `CCOC(=O)Cc1c(C)nc2c(C#N)c(C)nn2c1C`, for which the normalized B-score (activity score, 25-100; higher = stronger inhibition) entry was “inactive”.

Consider `CCn1c(=O)c(C(=O)NCc2ccc3c(c2)OCO3)c(O)c2ccccc21`, for which the normalized B-score (activity score, 25-100; higher = stronger inhibition) result was “inactive”. Take `Cc1ccc2nsnc2c1NC(=O)c1ccccc1[N+](=O)[O-]`: the normalized B-score (activity score, 25-100; higher = stronger inhibition) result was “inactive”.

On to `CC1(C)C=C2[C@H]3CC[C@@H]4[C@@]5(C)CCC(=O)C(C)(C)[C@@H]5CC[C@@]4(C)[C@]3(C)CC[C@@]2(C(=O)O)CC1`, for which the normalized B-score (activity score, 25-100; higher = stronger inhibition) is 100 (active). As for `CC1CCN(S(=O)(=O)c2ccc3ncn(CC(=O)N(C)C4CCCCC4)c(=O)c3c2)CC1`, the entry is “inactive”; as for `COC(=O)c1ccccc1NS(=O)(=O)c1ccc2[nH]c(=O)[nH]c2c1`, “inactive”; as for `Fc1ccc(-c2nnc(CSc3nnc(-c4ccc5c(c4)OCO5)o3)o2)cc1`, “inactive”. Regarding `Clc1ccc(-c2nnc(SCc3nc4ccccc4s3)o2)cc1`, the normalized B-score (activity score, 25-100; higher = stronger inhibition) result is “inactive”. With `S=C(NCc1ccco1)Nc1ccc2c(c1)OCCO2`, the normalized B-score (activity score, 25-100; higher = stronger inhibition) entry was “inactive”.

Take `COc1cc2sc(C)nc2cc1C`: the normalized B-score (activity score, 25-100; higher = stronger inhibition) entry was “inactive”.

For `O=C1CC(c2ccccc2)=NN1c1ccc([N+](=O)[O-])cc1`, the normalized B-score (activity score, 25-100; higher = stronger inhibition) is 100 (active).

On to `CSc1ccccc1OCc1cc(C(=O)N2C[C@H]3CC[C@H]2C3)no1`, for which the normalized B-score (activity score, 25-100; higher = stronger inhibition) entry was “inactive”. Turning to `COc1ccc(S(=O)(=O)N2CCCCC2)cc1NC(=O)C1CC(=O)N(c2ccc3c(c2)OCCO3)C1` (centres undefined), the normalized B-score (activity score, 25-100; higher = stronger inhibition) entry was “inactive”. As for `CC(=O)N1CCCc2cc(S(=O)(=O)N3CCCC(C(=O)N4CCN(c5cccc(Cl)c5)CC4)C3)ccc21` (centres undefined), the figure is 100 (active). In the case of `OCC[C@H]1C[C@@H](O)[C@H](O)[C@@]2(OCCc3ccccc32)O1` it was “inactive”; in that of `c1ccc(Cc2cc[n+](Cc3ccccc3)cc2)cc1`, “inactive”; in that of `O=C(CSCc1ccc(Cl)cc1)N1CCN(Cc2ccc3c(c2)OCO3)CC1`, 100 (active).

On to `NS(=O)(=O)c1ccc(CCNC(=O)c2ccc(Cl)cc2[N+](=O)[O-])cc1`, for which the normalized B-score (activity score, 25-100; higher = stronger inhibition) entry is “inactive”. For `Cc1nc(CNS(=O)(=O)c2cccnc2)cs1`, the normalized B-score (activity score, 25-100; higher = stronger inhibition) entry is “inactive”. For the compound `Cc1ccc(O)c(/C=N/NC(=O)COc2ccc3c(C)cc(=O)oc3c2)c1`, the normalized B-score (activity score, 25-100; higher = stronger inhibition) entry was “inactive”. `COc1cccc(N(C(=O)c2ccn[nH]2)C2(C(=O)Nc3c(C)cccc3C)CCCCC2)c1`: the normalized B-score (activity score, 25-100; higher = stronger inhibition) entry was “inactive”.

On to `Cc1ccc(/C=C2/SC(=S)N(CCC(=O)NCCCN3CCOCC3)C2=O)cc1`, for which the normalized B-score (activity score, 25-100; higher = stronger inhibition) result is “inactive”. Consider `COc1ccc(-c2nc(SCC(=O)N3CCCC3)n[nH]2)cc1`, for which the normalized B-score (activity score, 25-100; higher = stronger inhibition) entry is “inactive”.

For `O=C(CC1C(=O)NCCN1CC(c1ccccc1)c1ccccc1)NCCc1cn[nH]c1` (centres undefined), the normalized B-score (activity score, 25-100; higher = stronger inhibition) entry was “inactive”. Turning to `CCOC(=O)c1cccc(NC(=O)CCc2c(C)nc3ncnn3c2C)c1`, the normalized B-score (activity score, 25-100; higher = stronger inhibition) result was “inactive”. For `CCCCC(=O)Nc1ccccc1N1CCN(c2ccc(F)cc2)CC1`, the normalized B-score (activity score, 25-100; higher = stronger inhibition) entry is “inactive”.

Turning to `COc1ccccc1S(=O)(=O)c1c(C)cc(C)[nH]c1=O`, the normalized B-score (activity score, 25-100; higher = stronger inhibition) entry is “inactive”. Consider `O=C(CSc1nc(=O)n2ccccc2n1)Nc1ccc2c(c1)OCCO2`, for which the normalized B-score (activity score, 25-100; higher = stronger inhibition) result is “inactive”. For `COc1ccccc1CNC(=O)Cn1c(=O)oc2cc(Cl)ccc21`, the normalized B-score (activity score, 25-100; higher = stronger inhibition) entry is “inactive”. In the case of `S=C(Nc1ccc(Br)cc1)NC1CCN(Cc2ccccc2)CC1`, the normalized B-score (activity score, 25-100; higher = stronger inhibition) was 25 (active).

For the compound `CCn1c(SCc2ccccc2)nc2c(c1=O)SCC2`, the normalized B-score (activity score, 25-100; higher = stronger inhibition) entry was “inactive”. `CCc1ccc(C2C(C#N)=C(N)N(N3CCOCC3)C3=C2C(=O)CC(C)(C)C3)s1` (centres undefined): the normalized B-score (activity score, 25-100; higher = stronger inhibition) result is “inactive”.

Regarding `CCCc1cc(=S)n2c([nH]c3ccccc32)c1C#N`, the normalized B-score (activity score, 25-100; higher = stronger inhibition) was 25 (active). In the case of `O=C(CCNC(=O)c1ccc(Br)cc1)NCCCc1ccccc1` it was “inactive”; in that of `Cc1cc(C(F)F)n2nc(C(=O)Nc3ccc(S(=O)(=O)NC45CC6CC(CC(C6)C4)C5)cc3)nc2n1`, “inactive”; in that of `Clc1ccccc1SCc1nc2ccccc2[nH]1`, “inactive”.
